Experimental data reported in PubChem BioAssay (EPA / NIEHS).
The source made the active and inactive calls. The calls were made as follows: active = hit-call score of the fitted dose curve at least 0.9, where 1 is the maximum; inactive = score below 0.9.

read-out: C-C motif chemokine 2 (Homo sapiens) (UniProt P13500); assay: BSK_KF3CT_MCP1: BioMAP Diversity Plus: KF3CT Assay for Monocyte Chemoattractant Protein 1 (MCP1/CCL2) Biomarker Activity (AID 2283073); conditions: primary human keratinocytes with fibroblasts; actives raise or lower the signal
Procedure, shortened: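 Human keratinocyte plus foreskin fibroblast primary co-culture exposed to chemical for 24 h. MCP-1 levels measured by ELISA. Bidirectional curve fitting relative to DMSO negative control as baseline.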

SMILES	outcome	AC50
O=C(O)CC(O)(CC(=O)O)C(=O)O	inactive	–
COc1ccc(OC(F)(F)F)cc1CN[C@H]1CCCN[C@H]1c1ccccc1	inactive	–
CS(=O)(=O)c1ccc([C@@H](C[C@H]2CCC(=O)C2)C(=O)Nc2cnccn2)cc1Cl	inactive	–
O=C1c2c(O)cccc2Cc2cccc(O)c21	–	20 µM (active)
Cc1c(C)c2c(c(C)c1O)CCC(C)(COc1ccc(CC3SC(=O)NC3=O)cc1)O2 (stereo not given)	–	15.1 µM (active)
CCCCC(CC)COC(=O)CCCCCCCC(=O)OCC(CC)CCCC (stereo not given)	inactive	–
C#CC(O)C(CC)CCCC (stereo not given)	inactive	–
NCCOCCOCCN	inactive	–
COC(=O)[C@H]1[C@H]2C[C@@H]3c4[nH]c5cc(OC)ccc5c4CCN3C[C@H]2C[C@@H](OC(=O)c2cc(OC)c(OC)c(OC)c2)[C@@H]1OC	inactive	–
COC(=O)CCC(=O)OC	inactive	–
CC(=O)O	inactive	–
CC(=O)CC(c1ccccc1)c1c(O)c2ccccc2oc1=O (stereo not given)	inactive	–
CC(=O)O[C@]1(C(C)=O)CC[C@H]2[C@@H]3C=C(Cl)C4=CC(=O)[C@@H]5C[C@@H]5[C@]4(C)[C@H]3CC[C@@]21C	inactive	–
c1ccc2occc2c1	inactive	–
NC1CCCCC1	inactive	–
NC(=Nc1ccccc1)Nc1ccccc1	inactive	–
CCCCC(CC)COP(=O)(OCC(CC)CCCC)OCC(CC)CCCC (stereo not given)	inactive	–
O=C(N[C@@H](c1ccccc1)[C@@H]1CCCCN1)c1cccc(C(F)(F)F)c1Cl	inactive	–
Oc1ccccc1O	–	1.14 µM (active)
CC(=O)[C@@]1(O)CC[C@H]2[C@@H]3CCC4=CC(=O)CC[C@]4(C)[C@H]3CC[C@@]21C	inactive	–
CCCCOC(=O)CCCCC(=O)OCCCC	inactive	–
CCc1nc(N)nc(N)c1-c1ccc(Cl)cc1	inactive	–
CO[C@@H]1COCC[C@@H]1N[C@@H]1CC[C@@](C(=O)N2CCc3ncc(C(F)(F)F)cc3C2)(C(C)C)C1	inactive	–
O=C1OC(c2ccc(O)cc2)(c2ccc(O)cc2)c2ccccc21	inactive	–
CN(C)CCCN1c2ccccc2Sc2ccc(Cl)cc21	inactive	–
Nc1nc(=S)c2[nH]cnc2[nH]1	inactive	–
CC(C)OC(=O)C(C)(C)Oc1ccc(C(=O)c2ccc(Cl)cc2)cc1	inactive	–
CCCCC(CC)CO (stereo not given)	inactive	–
CCCCCCC(C=O)=Cc1ccccc1	inactive	–
CCOCCOCCO	inactive	–
